Test results published in PubChem BioAssay (EPA / NIEHS).
Records with an inconclusive call do not appear. Activity calls are given as the source filed them. How the source made its calls, unless noted: active means hit-call score of the fitted dose curve at least 0.9, where 1 is the maximum; inactive means score below 0.9.

Tests used:
[1] = ATG_TAL_CIS: Attagene CIS-FACTORIAL HepG2 Assay for human TAL Basal Promoter (AID 2282966); settings: HepG2 Attagene cis-factorial TAL promoter reporter; actives raise or lower the signal;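 further: background control endpoint measuring basal TAL promoter reporter mRNA not a specific factor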
Outline: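 Readout: reporter mRNA, fluorescence by CE. System: HepG2, transient multi-reporter transfection, endogenous TF activity. Exposure: 24 h. Analysis: bidirectional, DMSO-normalized; background control.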

[2] = ATG_TGFb_CIS: Attagene CIS-FACTORIAL HepG2 Assay for human Transforming Growth Factor (TGF) (AID 2282967); settings: HepG2 Attagene CIS TGFb reporter, mRNA transcription; actives raise or lower the signal
Outline: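 Liver HepG2 line, cis-factorial reporter panel, 24 h dosing. Quantitation: RT-PCR products labeled with 6-FAM, cut with HpaI, resolved by capillary electrophoresis; DMSO-referenced bidirectional analysis.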

[3] = ATG_VDRE_CIS: Attagene CIS-FACTORIAL HepG2 Assay for human Vitamin D Receptor Element (VDRE) (AID 2282968); settings: HepG2 VDRE cis-reporter transcription, actives raise or lower the signal
Outline: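 Reporter mRNA induction, quantified by capillary electrophoresis of fluorescently labelled RT-PCR products, was read 24 h after dosing HepG2 cells carrying transiently transfected cis-regulated reporter units; gain or loss relative to DMSO.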

[4] = target: X-box-binding protein 1 (Homo sapiens) (UniProt P17861); experiment: ATG_Xbp1_CIS: Attagene CIS-FACTORIAL HepG2 Assay for human X-box Binding Protein 1 (XBP1) (AID 2282972); settings: HepG2 XBP1 cis-element reporter, Attagene multiplex; actives raise or lower the signal
Sequence of X-box-binding protein 1 (Homo sapiens) (P17861 whole entry, looked up): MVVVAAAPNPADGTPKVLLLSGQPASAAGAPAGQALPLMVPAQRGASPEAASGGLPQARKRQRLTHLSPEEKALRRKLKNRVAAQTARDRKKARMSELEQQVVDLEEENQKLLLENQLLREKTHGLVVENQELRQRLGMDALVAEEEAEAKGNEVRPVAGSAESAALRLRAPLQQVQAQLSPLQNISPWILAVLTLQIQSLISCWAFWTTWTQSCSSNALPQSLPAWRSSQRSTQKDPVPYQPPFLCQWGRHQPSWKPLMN
Outline: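 HepG2, transient MRTU transfection (cis-promoter driven), 24 h compound exposure. Total RNA → oligo(dT) RT → PCR → 6-FAM labeling → HpaI cut → CE. Bidirectional fit vs DMSO.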

[5] = target: Oxysterols receptor LXR-alpha (Homo sapiens) (UniProt Q13133); experiment: ATG_LXRa_TRANS: Attagene TRANS-FACTORIAL HepG2 Assay for human Liver X Receptor alpha (LXRa) (AID 2282980; active means hit-call score of the fitted dose curve at least 0.9, where 1 is the maximum); settings: HepG2 Attagene TRANS reporter, LXRa transactivation
Sequence of Oxysterols receptor LXR-alpha (Homo sapiens) (Q13133 whole entry, looked up): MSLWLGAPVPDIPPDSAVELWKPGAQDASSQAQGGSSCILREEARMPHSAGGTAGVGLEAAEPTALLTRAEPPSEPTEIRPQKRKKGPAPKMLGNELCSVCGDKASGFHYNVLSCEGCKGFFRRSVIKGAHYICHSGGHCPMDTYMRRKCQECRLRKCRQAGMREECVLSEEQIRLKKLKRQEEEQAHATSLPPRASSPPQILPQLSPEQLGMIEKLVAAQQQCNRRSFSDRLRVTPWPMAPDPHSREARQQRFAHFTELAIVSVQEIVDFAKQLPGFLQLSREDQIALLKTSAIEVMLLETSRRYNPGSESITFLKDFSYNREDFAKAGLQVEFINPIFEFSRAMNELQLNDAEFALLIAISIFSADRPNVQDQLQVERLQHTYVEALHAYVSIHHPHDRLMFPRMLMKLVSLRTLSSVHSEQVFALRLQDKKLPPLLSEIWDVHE
Outline: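 Transient HepG2 transfectants, 24 h dosing, RT-PCR/CE mRNA reporter quantitation; gain-of-signal vs DMSO.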

[6] = target: Oxysterols receptor LXR-beta (Homo sapiens) (UniProt P55055); experiment: ATG_LXRb_TRANS: Attagene TRANS-FACTORIAL HepG2 Assay for human Liver X Receptor beta (LXRb) (AID 2282981; active means hit-call score of the fitted dose curve at least 0.9, where 1 is the maximum); settings: HepG2 Attagene TRANS GAL4-LXRb reporter, mRNA
Outline: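 Transient transfection HepG2 (multiplexed RTUs, GAL4-UAS); NR-Gal4 chimera; 24 h exposure; RNA → RT-PCR → 6-FAM primer extension → HpaI → CE; increase vs DMSO.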

[7] = target: Hepatocyte nuclear factor 4-alpha (Homo sapiens) (UniProt P41235); experiment: ATG_HNF4a_TRANS: Attagene TRANS-FACTORIAL HepG2 Assay for human Hepatocyte Nuclear Factor 4 alpha (HNF4a) (AID 2282982; active means hit-call score of the fitted dose curve at least 0.9, where 1 is the maximum); settings: HepG2 HNF4a transactivation reporter, mRNA readout
Sequence of Hepatocyte nuclear factor 4-alpha (Homo sapiens) (P41235 whole entry, looked up, the tested form may be a part): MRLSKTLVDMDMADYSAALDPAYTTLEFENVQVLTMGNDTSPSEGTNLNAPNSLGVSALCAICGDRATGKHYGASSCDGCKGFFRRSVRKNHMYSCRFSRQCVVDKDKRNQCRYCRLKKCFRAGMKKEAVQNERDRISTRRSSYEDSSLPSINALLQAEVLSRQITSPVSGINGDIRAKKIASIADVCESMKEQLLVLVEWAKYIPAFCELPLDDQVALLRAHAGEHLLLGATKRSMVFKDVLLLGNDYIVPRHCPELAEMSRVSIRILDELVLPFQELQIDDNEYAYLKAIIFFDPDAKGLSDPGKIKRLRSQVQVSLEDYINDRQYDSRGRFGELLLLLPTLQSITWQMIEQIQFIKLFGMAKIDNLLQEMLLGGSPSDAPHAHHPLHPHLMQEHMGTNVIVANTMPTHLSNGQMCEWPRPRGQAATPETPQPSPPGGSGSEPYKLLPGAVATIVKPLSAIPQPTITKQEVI
Outline: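 Readout is fluorescent reporter-transcript fragments resolved by capillary electrophoresis after RT-PCR from HepG2 cells dosed for 24 h. Cells carried transfected GAL4-UAS reporter constructs measuring exogenous NR-GAL4 chimera activity; DMSO served as baseline.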

[8] = ATG_M_06_TRANS: Attagene TRANS-FACTORIAL HepG2 Assay for M06 Transcription Factor (Internal Marker) (AID 2282983; active means hit-call score of the fitted dose curve at least 0.9, where 1 is the maximum;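 further: reporter transcript level by RT-PCR then capillary electrophoresis fluorescence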); settings: HepG2 Attagene TRANS M06 internal marker reporter
Outline: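 Measured by capillary electrophoresis of fluorescently labelled RT-PCR products, this endpoint reflects reporter mRNA in HepG2 cells harbouring exogenous NR-GAL4 reporter constructs after 24 h exposure, with DMSO as baseline.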

[9] = target: Transcriptional activator Myb (Homo sapiens) (UniProt P10242); experiment: ATG_Myb_CIS: Attagene CIS-FACTORIAL HepG2 Assay for human Myeloblastosis (Myb) Proto-Oncogene Transcription Factor (AID 2282986); settings: HepG2 Attagene CIS-FACTORIAL Myb reporter transcription; actives raise or lower the signal
Sequence of Transcriptional activator Myb (Homo sapiens) (P10242 whole entry, looked up): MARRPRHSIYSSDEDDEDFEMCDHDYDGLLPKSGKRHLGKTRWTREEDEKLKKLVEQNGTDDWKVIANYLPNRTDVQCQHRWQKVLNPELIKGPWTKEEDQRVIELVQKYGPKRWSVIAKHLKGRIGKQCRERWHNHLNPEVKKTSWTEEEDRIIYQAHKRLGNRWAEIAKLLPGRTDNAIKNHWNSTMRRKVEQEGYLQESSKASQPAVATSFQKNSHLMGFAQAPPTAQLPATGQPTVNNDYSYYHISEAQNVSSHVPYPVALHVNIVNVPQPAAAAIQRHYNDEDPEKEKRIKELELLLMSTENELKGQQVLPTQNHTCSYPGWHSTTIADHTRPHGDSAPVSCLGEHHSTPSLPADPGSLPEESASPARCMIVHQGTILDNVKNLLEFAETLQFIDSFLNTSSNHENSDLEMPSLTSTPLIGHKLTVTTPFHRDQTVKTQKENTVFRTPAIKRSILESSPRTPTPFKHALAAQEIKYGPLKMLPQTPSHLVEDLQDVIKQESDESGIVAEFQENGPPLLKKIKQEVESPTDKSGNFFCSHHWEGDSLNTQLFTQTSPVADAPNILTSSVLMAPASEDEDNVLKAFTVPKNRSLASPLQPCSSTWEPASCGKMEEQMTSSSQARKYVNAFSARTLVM
Outline: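 Transiently transfected HepG2 cells carrying a multiplexed cis-promoter reporter set report endogenous Myb activity after 24 h compound exposure. Reporter mRNA is read by RT-PCR with capillary electrophoresis of fluorescent products, fitted bidirectionally against DMSO.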

[10] = target: Nuclear respiratory factor 1 (Homo sapiens) (UniProt Q16656); experiment: ATG_NRF1_CIS: Attagene CIS-FACTORIAL HepG2 Assay for human Nuclear Respiratory Factor 1 (NRF1) Orphan Gene (AID 2282987); settings: HepG2 NRF1 cis-element reporter, Attagene multiplex; actives raise or lower the signal
Sequence of Nuclear respiratory factor 1 (Homo sapiens) (Q16656 whole entry, looked up): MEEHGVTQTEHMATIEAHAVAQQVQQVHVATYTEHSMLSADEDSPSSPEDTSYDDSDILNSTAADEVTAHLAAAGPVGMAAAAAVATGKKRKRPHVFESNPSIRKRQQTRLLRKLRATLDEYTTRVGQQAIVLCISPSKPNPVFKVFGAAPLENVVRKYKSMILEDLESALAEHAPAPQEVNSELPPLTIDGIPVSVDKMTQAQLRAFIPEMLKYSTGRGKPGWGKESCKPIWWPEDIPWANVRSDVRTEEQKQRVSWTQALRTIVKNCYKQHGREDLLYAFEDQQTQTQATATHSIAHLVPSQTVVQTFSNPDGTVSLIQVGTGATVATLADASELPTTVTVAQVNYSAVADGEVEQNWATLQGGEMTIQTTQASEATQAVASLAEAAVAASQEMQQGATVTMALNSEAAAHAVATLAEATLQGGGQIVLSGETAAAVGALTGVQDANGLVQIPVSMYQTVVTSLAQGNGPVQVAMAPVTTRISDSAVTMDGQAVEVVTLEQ
Outline: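 HepG2 cells transiently transfected with multiple cis-regulated reporter units, exposed 24 h. Reporter mRNAs measured by RT-PCR, fluorescent labelling, HpaI digestion and capillary electrophoresis; bidirectional fitting against DMSO.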

[11] = ATG_NFI_CIS: Attagene CIS-FACTORIAL HepG2 Assay for human Nuclear Factor I (NFI) (AID 2282989); settings: HepG2 cis-regulatory reporter, NFI response element transcription; actives raise or lower the signal
Outline: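 Transfected HepG2 liver cells, exposed 24 h, supplied total RNA for oligo(dT) reverse transcription and reporter-specific PCR. Labelled, HpaI-cut fragments were sized by capillary electrophoresis; DMSO set the baseline for bidirectional fitting.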

[12] = target: Nuclear receptor subfamily 4 group A member 2 (Homo sapiens) (UniProt P43354); experiment: ATG_NURR1_TRANS: Attagene TRANS-FACTORIAL HepG2 Assay for human Nuclear Receptor Related Protein 1 (NURR1) (AID 2282985; active means hit-call score of the fitted dose curve at least 0.9, where 1 is the maximum); settings: HepG2 Attagene TRANS reporter, mRNA readout
Sequence of Nuclear receptor subfamily 4 group A member 2 (Homo sapiens) (P43354 whole entry, looked up, the tested form may be a part): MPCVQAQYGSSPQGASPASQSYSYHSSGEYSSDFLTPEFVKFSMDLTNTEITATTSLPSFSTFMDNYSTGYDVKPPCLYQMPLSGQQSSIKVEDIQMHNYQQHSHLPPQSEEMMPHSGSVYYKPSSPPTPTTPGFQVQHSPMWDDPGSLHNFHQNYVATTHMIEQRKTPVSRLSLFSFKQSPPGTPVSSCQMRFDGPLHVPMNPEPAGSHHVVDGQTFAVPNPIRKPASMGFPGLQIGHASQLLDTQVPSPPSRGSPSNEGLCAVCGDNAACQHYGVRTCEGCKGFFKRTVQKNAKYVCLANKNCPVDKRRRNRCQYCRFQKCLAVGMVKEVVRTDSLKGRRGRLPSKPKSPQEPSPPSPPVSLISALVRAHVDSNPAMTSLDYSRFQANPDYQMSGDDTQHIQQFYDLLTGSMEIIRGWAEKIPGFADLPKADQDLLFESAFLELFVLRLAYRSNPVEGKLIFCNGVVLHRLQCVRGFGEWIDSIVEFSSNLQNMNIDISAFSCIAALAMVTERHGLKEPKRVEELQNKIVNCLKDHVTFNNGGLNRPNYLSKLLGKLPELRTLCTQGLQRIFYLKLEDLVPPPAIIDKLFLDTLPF
Outline: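 Transient transfection of HepG2, human liver cells, with multiple GAL4-UAS reporter transcription units. Cells dosed 24 h, RNA isolated, reverse-transcribed, PCR-amplified, FAM-labelled, HpaI-digested, sized by capillary electrophoresis. DMSO served as negative control.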

[13] = target: Nuclear receptor subfamily 1 group I member 3 (Homo sapiens) (UniProt Q14994); experiment: ATG_CAR_TRANS: Attagene TRANS-FACTORIAL HepG2 Assay for human Constitutive Androstane Receptor (CAR) (AID 2282969; active means hit-call score of the fitted dose curve at least 0.9, where 1 is the maximum;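 further: activators raise reporter mRNA above DMSO so AC50 marks induction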); settings: HepG2 Attagene TRANS-FACTORIAL CAR reporter
Sequence of Nuclear receptor subfamily 1 group I member 3 (Homo sapiens) (Q14994 whole entry, looked up, the tested form may be a part): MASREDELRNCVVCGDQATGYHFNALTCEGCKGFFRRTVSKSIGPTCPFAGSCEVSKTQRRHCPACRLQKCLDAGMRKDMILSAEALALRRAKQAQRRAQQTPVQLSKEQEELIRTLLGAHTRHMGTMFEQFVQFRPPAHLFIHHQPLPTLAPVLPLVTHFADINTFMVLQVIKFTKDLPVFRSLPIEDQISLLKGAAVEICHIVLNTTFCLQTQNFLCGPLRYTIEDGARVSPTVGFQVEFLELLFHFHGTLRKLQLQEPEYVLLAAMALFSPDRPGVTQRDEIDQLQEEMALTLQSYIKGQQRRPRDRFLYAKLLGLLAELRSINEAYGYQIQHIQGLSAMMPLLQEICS
Outline: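 Readout is reporter mRNA induction, quantified by fluorescent primer extension and capillary electrophoresis after RT-PCR. Cells were HepG2 transiently carrying chimeric NR-Gal4 constructs with GAL4-UAS reporters, treated for 24 h; activity scored upward from DMSO.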

[14] = target: Steroid hormone receptor ERR1 (Homo sapiens) (UniProt P11474); experiment: ATG_ERRa_TRANS: Attagene TRANS-FACTORIAL HepG2 Assay for human Estrogen-Related Receptor alpha (ERRa) (AID 2282971; active means hit-call score of the fitted dose curve at least 0.9, where 1 is the maximum); settings: HepG2 Attagene TRANS reporter, ERRa transactivation
Outline: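 HepG2 cells were transiently transfected with multiple GAL4-UAS reporter units, then dosed with compound for 24 h. Total RNA was reverse-transcribed, reporter cDNA PCR-amplified and fluorescently labelled, and fragments resolved by capillary electrophoresis; induction was compared with DMSO.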

[15] = ATG_GAL4_TRANS: Attagene TRANS-FACTORIAL HepG2 Assay for GAL4 (Internal Marker) (AID 2282976; active means hit-call score of the fitted dose curve at least 0.9, where 1 is the maximum); settings: HepG2 Attagene TRANS GAL4 internal marker reporter
Outline: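 Fluorescence from capillary electrophoresis of labelled RT-PCR products quantifies reporter mRNA induction after 24 h dosing of HepG2 cells carrying transfected GAL4-UAS reporter transcription units. Vehicle DMSO serves as baseline.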

[16] = target: Estrogen-related receptor gamma (Homo sapiens) (UniProt P62508); experiment: ATG_ERRg_TRANS: Attagene TRANS-FACTORIAL HepG2 Assay for human Estrogen-Related Receptor gamma (ERRg) (AID 2282977; active means hit-call score of the fitted dose curve at least 0.9, where 1 is the maximum;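 further: hits increase reporter signal over DMSO so potencies reflect activators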); settings: HepG2 Attagene TRANS reporter, ERRg transactivation
Sequence of Estrogen-related receptor gamma (Homo sapiens) (P62508 whole entry, looked up, the tested form may be a part): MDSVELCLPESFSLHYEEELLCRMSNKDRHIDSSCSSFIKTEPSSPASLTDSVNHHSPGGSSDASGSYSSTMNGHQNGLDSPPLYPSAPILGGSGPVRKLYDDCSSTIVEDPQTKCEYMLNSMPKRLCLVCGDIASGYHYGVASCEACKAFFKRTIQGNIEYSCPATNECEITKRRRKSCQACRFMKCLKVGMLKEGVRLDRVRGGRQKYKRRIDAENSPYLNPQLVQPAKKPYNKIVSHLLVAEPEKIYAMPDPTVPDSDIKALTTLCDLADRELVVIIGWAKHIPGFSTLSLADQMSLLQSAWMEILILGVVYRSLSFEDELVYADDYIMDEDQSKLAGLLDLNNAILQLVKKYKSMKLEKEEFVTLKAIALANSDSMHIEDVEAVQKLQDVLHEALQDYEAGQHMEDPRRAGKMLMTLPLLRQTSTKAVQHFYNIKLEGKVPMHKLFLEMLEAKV
Outline: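 HepG2 cells transiently transfected with multiplexed GAL4-UAS reporter units driven by chimeric NR-Gal4 proteins; 24 h exposure. Reporter mRNA quantified by RT-PCR, fluorescent labelling, HpaI digestion and capillary electrophoresis; gain of signal vs DMSO.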

[17] = target: Bile acid receptor (Homo sapiens) (UniProt Q96RI1); experiment: ATG_FXR_TRANS: Attagene TRANS-FACTORIAL HepG2 Assay for Farnesoid X Receptor (FXR) (AID 2282979; active means hit-call score of the fitted dose curve at least 0.9, where 1 is the maximum;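 further: hits raise reporter mRNA above DMSO so AC50 marks FXR activation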); settings: HepG2 Attagene TRANS FXR-GAL4 reporter transcription
Sequence of Bile acid receptor (Homo sapiens) (Q96RI1 whole entry, looked up, the tested form may be a part): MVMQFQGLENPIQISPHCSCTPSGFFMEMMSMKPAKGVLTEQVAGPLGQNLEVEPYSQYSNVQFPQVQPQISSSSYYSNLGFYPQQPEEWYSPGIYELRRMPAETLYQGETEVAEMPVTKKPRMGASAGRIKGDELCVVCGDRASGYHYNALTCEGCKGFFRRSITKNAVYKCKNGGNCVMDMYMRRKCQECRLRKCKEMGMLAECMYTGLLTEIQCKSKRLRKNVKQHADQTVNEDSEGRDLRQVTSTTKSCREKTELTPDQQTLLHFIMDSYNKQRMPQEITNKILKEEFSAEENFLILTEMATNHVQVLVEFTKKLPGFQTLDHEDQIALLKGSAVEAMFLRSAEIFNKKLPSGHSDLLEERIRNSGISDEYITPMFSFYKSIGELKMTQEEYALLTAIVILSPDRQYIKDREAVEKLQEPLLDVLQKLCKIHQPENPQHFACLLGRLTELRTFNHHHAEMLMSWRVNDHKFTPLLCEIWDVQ
Outline: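 Chimeric FXR-GAL4 activity in transiently transfected human HepG2 liver cells is scored as induction of reporter mRNA after 24 h of dosing. Detection uses RT-PCR with fluorescent labelling and capillary electrophoresis, with DMSO serving as baseline.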

[18] = ATG_M_19_TRANS: Attagene TRANS-FACTORIAL HepG2 Assay for M19 Transcription Factor (Internal Marker) (AID 2282974; active means hit-call score of the fitted dose curve at least 0.9, where 1 is the maximum); settings: HepG2 Attagene TRANS-FACTORIAL M19 internal marker reporter
Outline: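 HepG2 transiently transfected with GAL4-UAS multiplex reporter constructs, exposed 24 h; reporter RNA quantified by RT-PCR, 6-FAM labeling, HpaI digestion and capillary electrophoresis; internal background marker fitted upward versus DMSO.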

[19] = target: Glucocorticoid receptor (Homo sapiens) (UniProt P04150); experiment: ATG_GR_TRANS: Attagene TRANS-FACTORIAL HepG2 Assay for human Glucocorticoid Receptor (GR) (AID 2282978; active means hit-call score of the fitted dose curve at least 0.9, where 1 is the maximum;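 further: activators score as hits since higher reporter transcript over DMSO is fitted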); settings: HepG2 Attagene TRANS GR reporter, mRNA transcription
Sequence of Glucocorticoid receptor (Homo sapiens) (P04150 whole entry, looked up, the tested form may be a part): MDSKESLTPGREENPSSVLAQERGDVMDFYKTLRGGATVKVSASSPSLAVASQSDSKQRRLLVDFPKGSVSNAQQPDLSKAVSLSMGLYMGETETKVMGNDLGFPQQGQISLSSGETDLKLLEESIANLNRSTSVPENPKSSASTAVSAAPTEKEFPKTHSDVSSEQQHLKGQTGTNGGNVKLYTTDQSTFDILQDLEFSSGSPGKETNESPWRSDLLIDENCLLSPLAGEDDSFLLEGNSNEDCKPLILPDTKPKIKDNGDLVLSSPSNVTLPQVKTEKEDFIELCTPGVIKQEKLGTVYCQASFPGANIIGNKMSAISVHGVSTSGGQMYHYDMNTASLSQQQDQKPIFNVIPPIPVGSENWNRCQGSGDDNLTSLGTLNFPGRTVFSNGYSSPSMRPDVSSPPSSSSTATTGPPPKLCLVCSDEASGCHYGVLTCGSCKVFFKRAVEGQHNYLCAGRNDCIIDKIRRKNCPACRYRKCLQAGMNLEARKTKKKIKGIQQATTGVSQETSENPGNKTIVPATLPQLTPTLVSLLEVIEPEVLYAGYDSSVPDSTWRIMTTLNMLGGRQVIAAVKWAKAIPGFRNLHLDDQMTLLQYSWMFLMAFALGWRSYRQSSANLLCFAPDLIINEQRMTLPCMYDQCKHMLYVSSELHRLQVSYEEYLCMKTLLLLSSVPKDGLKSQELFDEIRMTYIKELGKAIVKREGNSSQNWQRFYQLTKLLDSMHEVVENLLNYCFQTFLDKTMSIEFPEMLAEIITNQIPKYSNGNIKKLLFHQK
Outline: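 HepG2 cells transiently transfected with GAL4-UAS reporter units and exogenous GR-Gal4 chimera, dosed 24 h. Reporter mRNA by RT-PCR, FAM labeling, HpaI digest and capillary electrophoresis; gain-of-signal fit versus DMSO.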

Measured: outcome

OC[C@H]1O[C@@H](Oc2ccc(O)cc2)[C@H](O)[C@@H](O)[C@@H]1O
inactive: [1] | [2] | [3] | [4] | [5] | [6] | [7] | [8] | [9] | [10] | [11]

CCCCC1(COC(=O)CCC(=O)O)C(=O)N(c2ccccc2)N(c2ccccc2)C1=O
inactive: [1] | [2] | [3] | [4] | [8] | [12] | [9] | [10] | [11]

Cc1ncc([N+](=O)[O-])n1CCO
inactive: [1] | [2] | [13] | [14] | [4] | [15] | [16] | [5] | [7] | [8] | [9] | [10] | [11]

Cc1ccc(N)c(S(=O)(=O)O)c1
inactive: [1] | [2] | [3] | [4] | [17] | [5] | [7] | [8] | [9] | [10] | [11]

COc1cc(Cl)c(OC)cc1N
inactive: [1] | [2] | [3] | [18] | [19] | [17] | [5] | [7] | [8] | [9] | [10] | [11]

CC(=O)c1ccccn1
inactive: [1] | [2] | [3] | [4] | [8] | [12] | [9] | [10] | [11]
